Screening results: PubChem BioAssay, National Center for Advancing Translational Sciences (NCATS)
Most compounds without a hit are left out; they make up all but 19% or so of the library.
HT1080NT lethal – qHTS for induction of synthetic lethality in tumor cells producing 2HG: qHTS for the HT-1080-NT fibrosarcoma cell line; AID 686970, 2013; 1.6% of 360,000 active; Potency, µM (titrated, usually from 46.1 µM), most hits filed as cytotoxic; HT-1080-NT fibrosarcoma viability, CellTiter-Glo ATP luminescence, 48 h;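 also: NT is the 2HG producing partner of a matched IDH1 knockdown line; nearly all actives have a fitted effect of over 55% in size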
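Read-out is CellTiter-Glo luminescence after 10 minutes at room temperature, following 48 hours' compound treatment of HT-1080-NT cells (750 cells/well, RPMI, 5% FBS, 37 degrees C).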
IL-1B inflam inh – qHTS for Inhibitors of Inflammasome Signaling: IL-1-beta AlphaLISA Primary Screen | activity change, % at 57.5 µM | THP-1 LPS/ATP IL-1B secretion, AlphaLISA, 16 h; active compounds read low | 4.7% of 360,000 active; in the data active = activity change below about -50%; inconclusive = mostly about -30% to -49%
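Secreted IL-1B measured by AlphaLISA bead assay after 16 h compound exposure of THP-1 cells; compounds (final up to 57.5 uM) added 1 h before LPS (250 ng/mL) and ATP (1.25 mM) stimulation; lower signal means less secretion.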
TDP1 cell noCPT – qHTS for Inhibitors of human tyrosyl-DNA phosphodiesterase 1 (TDP1): qHTS in cells in absence of CPT | DT40 Tdp1-/- hTDP1 cells, no CPT, ATP luminescence, 48 h | Potency, µM (series often up to 46.2 µM), actives largely listed as inhibitors | 15% of 420,000 active | AID 686978, 2013; also: nearly all actives have a fitted effect of over 55% in size
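Luminescent ATP content (CellTiter-Glo) served as the growth readout. Knockout chicken DT40 cells expressing human TDP1 were exposed to compounds without camptothecin for a minimum 48 hr at 37 °C.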
HT1080 IDH1KD tx – qHTS for induction of synthetic lethality in tumor cells producing 2HG: qHTS for the HT-1080-IDH1KD cell line. HT-1080 IDH1 knockdown viability, ATP luminescence, 48 h. Potency, µM (top dose mostly 46.1 µM), hits mostly cytotoxic. 2% of 360,000 active. AID 686971, 2013
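Knockdown cells (IDH1KD HT-1080) received compounds 2 h after plating at 750 cells/well and were kept 48 h at 37 °C in 5% FBS RPMI. A CellTiter-Glo luminescence read gave % activity for curve fitting.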
DT40 TDP1 CPT – qHTS for Inhibitors of human tyrosyl-DNA phosphodiesterase 1 (TDP1): qHTS in cells in presence of CPT. Potency, µM (titrated, usually from 46.2 µM), actives largely listed as inhibitors. chicken DT40 Tdp1-/-;hTDP1 cells + 20 nM CPT, ATP luminescence, 48 h. 12% of 420,000 active; also: nearly all actives have a fitted effect of over 55% in size
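Chicken DT40 Tdp1-/- cells complemented with human TDP1, 400 cells/well, exposed to compounds plus 20 nM camptothecin for at least 48 h at 37 C; viability read as ATP content by CellTiter-Glo luminescence.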
A number is an active result; 0 = inactive; ? = inconclusive; - = not tested or not shown; [ ] = remark or other dose. Unless noted, calls follow the shape of the dose curve; as a rule, active = well fitted curve in the direction sought with a large enough effect; inconclusive = small, poorly fitted or top-dose-only effect, or another doubt; inactive = no such curve, though single readings can be large; an effect the other way counts as inactive or inconclusive.

SMILES | HT1080NT lethal | IL-1B inflam inh | TDP1 cell noCPT | HT1080 IDH1KD tx | DT40 TDP1 CPT
CCN1CCCC1CNC(=O)c1cc(S(=O)(=O)N(C)C)ccc1Cl (stereo not drawn) | 0 | 0 | 0 | 0 | 0
Cc1cccc(N2CCN(C(=O)c3cn(C4CCCCC4)c(=O)c4c3c3ccccc3n4C)CC2)c1C | - | - | 16µM | - | ?
Cc1ccc(OCc2cc(C(=O)N3CCCC(C)C3)no2)cn1 (stereo not drawn) | 0 | 0 | 21µM | 0 | 16µM
CCCN1CCN(C(=O)CCc2nnc3ccc(N4CCN(c5cccc(OC)c5)CC4)nn23)CC1 | 0 | 0 | 0 | 0 | ?
Cc1cnc(NC(=O)CSc2nnc(Cc3ccccc3)o2)s1 | 4.47µM | 0 | ? | 4.47µM | ?
CCN(CC)S(=O)(=O)c1ccc(/C=C/C(=O)OCC(=O)Nc2ccc(S(N)(=O)=O)cc2)cc1 | 0 | 0 | ? | 0 | 0
Cc1cc(C)cc(NC(=O)Cn2c(=O)oc3cc(S(=O)(=O)N4CCCC4)ccc32)c1 | - | - | 20.6µM | - | ?
CCn1c(=O)n(CC)c2cc(N3CCCC3)c(NC(=O)Nc3cc(C)cc(C)c3)cc21 | - | - | 18µM | - | 21µM
CCN(CC)c1ccc(C(=O)N2CCC(c3ccncc3)CC2)cc1 | - | - | 3.3µM | - | 21µM
Cc1nn(Cc2ccccc2)c(C)c1C(=O)OCC(=O)c1cc(C)n(C2CC2)c1C | 0 | -58.4 | 18.4µM | 0 | 23.1µM
O=C(NC(=S)Nc1ccccc1O)c1ccc(Cl)cc1Cl | 0 | -78 | 29µM | ? | 18µM
CC(C(=O)OCC(=O)c1ccc([N+](=O)[O-])cc1)N1C(=O)C2C3C=CC(C3)C2C1=O (stereo not drawn) | 0 | -55.8 | ? | 0 | 16.4µM
COc1ccc(C2N=C(N)N=C(N)N2c2ccc(C)cc2)cc1 (stereo not drawn) | 0 | ? | ? | 0 | 6.51µM
O=c1/c(=C\c2ccc(F)cc2)sc2n1CCCN=2 | 0 | 0 | ? | 0 | ?
Cc1nc(Cc2nnc(SCc3nc(N)nc(Nc4ccccc4C)n3)o2)cs1 | 0 | 0 | 0 | 0 | 0
C#CC(C)(C)NC(=O)c1sccc1Oc1ccc(F)cc1[N+](=O)[O-] | 0 | 0 | ? | 0 | 0
COc1ccccc1C1SCCN1S(=O)(=O)c1cccc(C(F)(F)F)c1 (stereo not drawn) | 0 | ? | 15.8µM | 0 | 0
CCOc1cccc2sc(Nc3nc4ccc(NC(C)=O)cc4s3)nc12 | ? | ? | ? | ? | 18µM
Cn1c(=O)n(C)c2cc(NC(=O)COc3ccccc3)ccc21 | 0 | 0 | ? | 0 | ?
O=C(Nc1ccc2nc([C@H]3C[C@H](O)[C@@H](CO)O3)[nH]c2c1)NC(c1ccccc1)c1ccccc1 | 0 | 0 | 0 | 0 | 0
OCC[C@H]1C[C@H](O)[C@@H](O)[C@]2(Cc3ccccc3CCO2)O1 | 0 | 0 | 0 | 0 | 0
CCOC(=O)c1noc(C)c1C(=O)Nc1nccs1 | 0 | 0 | 0 | 0 | 0
Cc1ccc(CNC(=O)c2cc(S(=O)(=O)N3CCCCC3)ccc2N2CCOCC2)cc1 | 0 | 0 | 18µM | 0 | ?
Cc1ccccc1CC1(CO)CCCN(C(=O)c2ccc3ncccc3c2)C1 (stereo not drawn) | 0 | 0 | 15µM | 0 | 6.5µM
Cc1cc(=O)oc2cc(OCc3ccc(C(=O)OCC(=O)Nc4ccccc4OC(F)F)cc3)ccc12 | 0 | 0 | ? | 0 | ?
CSc1ncccc1C(=O)NCC1Cc2cc(-c3cnccn3)ccc2O1 (stereo not drawn) | - | - | 0 | - | 0[9.04 µM]
C[C@H]1CN([C@@H](C)CO)C(=O)c2cccc(NC(=O)Nc3ccc(C(F)(F)F)cc3)c2O[C@@H]1CN(C)S(=O)(=O)c1ccccc1 | ? | 0 | 21µM | ? | ?
CC(=O)OCC1(C)CN(c2ccccc2)N(C(C)=O)C1=O (stereo not drawn) | 21µM | 0 | 21µM | ? | ?
COc1ccc(NC(=O)COC(=O)CC2CC3CCC2C3)c([N+](=O)[O-])c1 (stereo not drawn) | 0 | 0 | ? | 0 | 0
COc1ccc(OC)c(CCNC(=O)c2cc3cccc4c3n2CC(C)S4)c1 (stereo not drawn) | - | - | 5.17µM | - | 5.8µM
